Reference: the supplement of paper PMC4840960

The molecules below were run on E18 rat cortical neuron-glia co-culture (assay: myelination (MBP fiber length per Olig2+ nucleus), % of 1 µM DAPT response (DMSO = 0) (% of DAPT); higher = more myelination, active = 50 or more). Settings: 1 µM; treatment time: 8 days (DIV5-DIV13).
Summary of the method: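 Primary E18 rat cortical co-cultures (papain-dissociated, 20,000 cells/well on poly-d-lysine/laminin 96-well plates) received library compounds at 1 or 5 µM in myelination medium from DIV5 to DIV13. Cells were fixed in 4 % paraformaldehyde and immunostained for MBP and Olig2 with DAPI, and four 10X fields per well in duplicate wells were analysed. Myelination was continuous straight MBP fiber length per Olig2+ nucleus, normalised to 0.1 % DMSO (0) and a 1 µM positive control (100).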

myelination, inactive:
Cc1ccc(O)c([C@H](CCN(C(C)C)C(C)C)c2ccccc2)c1 [Tolterodine] -15.9
CC/C(=C(\c1ccccc1)c1ccc(OCCN(C)C)cc1)c1ccccc1 [Tamoxifen] -18.7
Clc1ccc(CO/N=C(\Cn2ccnc2)c2ccc(Cl)cc2Cl)c(Cl)c1 [Oxiconazole] -25.1
C[C@@H]1CN(CCCn2c3ccccc3c3ccccc32)C[C@H](C)N1 [Rimcazole] -12.2
O=c1c(O[C@@H]2O[C@H](CO)[C@H](O)[C@H](O)[C@H]2O)c(-c2ccc(O)c(O)c2)oc2cc(O)cc(O)c12 [Hyperoside] -69.1
COC(=O)C1=C(C)NC(C)=C(C(=O)OCC(C)C)C1c1ccccc1[N+](=O)[O-] (configuration not stated) [Nisoldipine] -11.1
Nc1nc(O)c2ncn(CCC(CO)CO)c2n1 [Penciclovir] 3
